High-throughput results: PubChem, several laboratories
Sampled rows, rich in hits. Any-hit rate of the full collection: about 4.1%.
697 NFkB inh – inhibitors of the PMA/ionomycin-induced NF-kB reporter in 697 B cells; 697 B-cell NF-kB luciferase reporter, 16 h; inhibition, % at 4 µM; 0.33% of 330,000 active; AID 435022; in the data active = inhibition above about 35%
Mdm2-MdmX inh – disrupts the human Mdm2-MdmX interaction. SaOS-2 split-luciferase Mdm2/MdmX complementation, luminescence. inhibition, % at 8 µM. 3% of 330,000 active;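 active = inhibition of at least 50% at 8 µM in the primary screen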
Target sequence (O15151 whole entry, looked up): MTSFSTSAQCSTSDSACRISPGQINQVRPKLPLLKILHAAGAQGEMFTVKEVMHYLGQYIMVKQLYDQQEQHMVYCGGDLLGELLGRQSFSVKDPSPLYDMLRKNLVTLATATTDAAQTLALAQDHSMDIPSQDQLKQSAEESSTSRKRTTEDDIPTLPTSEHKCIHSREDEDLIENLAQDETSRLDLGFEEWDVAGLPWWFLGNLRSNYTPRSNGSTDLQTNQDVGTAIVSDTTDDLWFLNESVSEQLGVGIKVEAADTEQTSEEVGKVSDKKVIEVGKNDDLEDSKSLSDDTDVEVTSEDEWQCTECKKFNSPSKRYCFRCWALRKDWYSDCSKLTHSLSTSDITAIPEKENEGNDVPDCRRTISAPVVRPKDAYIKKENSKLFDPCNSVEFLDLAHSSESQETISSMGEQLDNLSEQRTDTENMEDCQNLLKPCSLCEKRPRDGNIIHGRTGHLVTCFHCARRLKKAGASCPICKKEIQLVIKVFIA
Target sequence (Q00987 whole entry, looked up): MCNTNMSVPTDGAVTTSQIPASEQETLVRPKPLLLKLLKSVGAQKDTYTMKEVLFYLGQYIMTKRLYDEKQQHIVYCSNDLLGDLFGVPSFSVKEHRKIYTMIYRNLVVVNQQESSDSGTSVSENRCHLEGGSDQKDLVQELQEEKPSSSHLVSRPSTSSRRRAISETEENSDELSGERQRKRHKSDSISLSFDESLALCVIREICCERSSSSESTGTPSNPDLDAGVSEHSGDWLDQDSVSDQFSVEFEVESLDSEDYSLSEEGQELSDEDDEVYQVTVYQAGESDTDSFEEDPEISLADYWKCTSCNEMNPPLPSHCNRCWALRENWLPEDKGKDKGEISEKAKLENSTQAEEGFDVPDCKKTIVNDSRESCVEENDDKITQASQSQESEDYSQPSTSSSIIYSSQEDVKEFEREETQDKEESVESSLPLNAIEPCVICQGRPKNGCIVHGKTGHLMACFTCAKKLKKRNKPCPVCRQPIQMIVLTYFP
aSyn 5UTR inh – 5' untranslated region of α-synuclein, MLPCN primary screen; alpha-synuclein 5'UTR reporter, inhibitor activity; inhibition, % (tested at 7.5 µM); 0.82% of 300,000 active; AID 1813; in the data active = inhibition above about 60%;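 also: H4 neuroglioblastoma cells stably carrying SNCA 5'UTR luciferase fusion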
Gli-Sufu antag – antagonists of Gli-Sufu signaling; Sufu-KO-LIGHT fibroblasts, Gli luciferase reporter luminescence; inhibition, % at 5 µM; 0.74% of 340,000 active;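 active = inhibition above about 55%, limit read from the data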
KLF5 inh – suppresses KLF5 promoter-driven expression. AID 1700. DLD-1 KLF5 promoter-luciferase reporter, luminescence. inhibition, % at 5 µM. 0.23% of 290,000 active;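 active = inhibition above a per-plate limit of that plate's mean compound inhibition plus 3 SD, cut at about 60% in these data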;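 also: higher means less KLF5 promoter-driven luciferase light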
Jurkat NFkB inh – inhibitors of the PMA/ionomycin-induced NF-kB reporter in Jurkat cells | PMA/ionomycin-induced NF-kB luciferase reporter, luminescence | inhibition, % at 4 µM | 0.53% of 330,000 active | AID 435003; in the data active = inhibition above about 50%
Mdm2 MdmX conf – human Mdm2/MdmX binding inhibition, confirmed; shares compounds with Mdm2-MdmX inh; luminescent assay; inhibition, % at 8 µM; 55% of 10,000 active; in the data active = inhibition above about 40%
Full FLuc ctr – counter-screen for Mdm2/MdmX inhibitors: full-length luciferase; 77% of 6,200 active; shares compounds with Mdm2-MdmX inh; SaOS-2 full-length luciferase counterscreen, luminescence; inhibition, % at 8 µM;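 active = mean inhibition at 8 µM reaching about 37%, which flags the compound as non-specific, limit read from the data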;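 also: p53-null SaOS-2 cells with luciferase driven by a doxycycline-inducible promoter; compound on cells about two nights before reading with doxycycline added after day one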
Large screens that a line does not name were inactive (follow-up assays come after a bar, where shown).

CCc1ccc(S(=O)(=O)/N=C2\C=C(NS(=O)(=O)c3ccccc3)C(=O)c3ccccc32)cc1	none
Cc1cc(C)nc(NC(=NCCc2c[nH]c3ccccc23)NC(=O)Nc2ccccc2)n1	Mdm2-MdmX inh 64 | Mdm2 MdmX conf inactive | Full FLuc ctr 63
CC(=O)c1c(C)[nH]c(C(=O)OCC(=O)c2ccc(C)s2)c1C	none (no result: aSyn 5UTR inh, KLF5 inh)
CC(=O)NC(c1ccc(Cl)cc1Cl)c1ccc2cccnc2c1O (stereo not given)	Mdm2-MdmX inh 68, aSyn 5UTR inh 86, Gli-Sufu antag 87 | Mdm2 MdmX conf 87 | Full FLuc ctr 54
Cc1ccc(C)c(NC(=O)CSc2nnc(C3CCCCC3)o2)c1	none
Cc1nc2ccccc2c2oc(C(=O)NC3CC3)cc12	none
CCOc1ccc2nc(Cl)c(/C=C/C(=O)c3ccco3)cc2c1	Mdm2-MdmX inh 53 | Mdm2 MdmX conf inactive
O=C(NCCCN1CCCCCC1)c1ccc2c(Cl)c3c(nc2c1)CCCC3	Mdm2-MdmX inh 58.6 | Mdm2 MdmX conf inactive
Cn1ncc2c(Nc3ccc(O)cc3)nc(Cl)nc21	none
COc1cccc(CNC(=O)CN2C(=O)CSc3ccc(S(=O)(=O)N4CCCC4)cc32)c1	none
Cc1cc(-c2ccc(C)c(S(=O)(=O)NCc3ccc(Br)cc3)c2)on1	Mdm2-MdmX inh 64 | Mdm2 MdmX conf 52 | Full FLuc ctr 42
Cc1ccc(NC(=O)Cc2nnc(SCC(=O)NC3CCCC3)n2C)cc1C	none
O=C(/C(=C/c1ccc(Cl)cc1)c1nc2ccccc2[nH]1)c1ccccc1	Mdm2-MdmX inh 100.3 | Mdm2 MdmX conf 99.2 | Full FLuc ctr 50.6
Nc1nonc1-n1nnc(C(=O)N/N=C/c2ccc(OCc3ccccc3)cc2)c1CNc1ccccc1	Mdm2-MdmX inh 77 | Mdm2 MdmX conf inactive
Cc1ccccc1Oc1ncnc(N)c1[N+](=O)[O-]	none
Cc1noc(C)c1CSc1nc2sc3c(c2c(=O)n1C)CCCC3	none
C1CCCCCC(NCCN2CCNCC2)CCCCC1	Mdm2-MdmX inh 97 | Mdm2 MdmX conf 93 | Full FLuc ctr inactive
CC(C)N(C(=O)[C@H]1CC(CC(=O)NCC23CC4CC(CC(C4)C2)C3)C(=O)N2CCc3c([nH]c4ccccc34)[C@]12C)C(C)C (stereo not given in full)	Mdm2-MdmX inh 59 (no result: aSyn 5UTR inh, KLF5 inh) | Mdm2 MdmX conf inactive
CN(C(=S)Nc1ccc(SC(F)F)cc1)C(c1ccccc1)c1ccccc1	Mdm2-MdmX inh 56 | Mdm2 MdmX conf inactive
CC(SCc1ccccc1)C(=O)Nc1ccc(F)cc1 (stereo not given)	none
O=C(C[n+]1ccc(C(=O)NCc2ccccc2)cc1)c1ccc(Cl)cc1	none
COc1ccc(-n2nnnc2/C=C/Nc2cc(C(F)(F)F)ccc2OC)cc1	none
O=C(NC1CCCCC1)N1CCNCC1	none
Nc1c(S(=O)(=O)c2cccc(Cl)c2)c2nc3ccccc3nc2n1/N=C/c1ccc(O)c(O)c1	Mdm2-MdmX inh 84, aSyn 5UTR inh 89 (no result: Gli-Sufu antag) | Mdm2 MdmX conf inactive
COc1ccc(/C(N)=N/OC(=O)CC2CCCCC2)cc1OC	Mdm2-MdmX inh 67 | Mdm2 MdmX conf inactive
CCc1cc(C(=O)N(CCCOC)c2c(N)n(Cc3ccccc3)c(=O)[nH]c2=O)sc1C	none (no result: KLF5 inh)
Cn1nc(-c2ccccc2)c(CSc2ccccc2Cl)c1Cl	Mdm2-MdmX inh 52.6 | Mdm2 MdmX conf 64.6 | Full FLuc ctr 55.9
COc1ccc(S(=O)(=O)N2c3ccccc3OCC2c2ccccc2)cc1 (stereo not given)	Mdm2-MdmX inh 51 | Mdm2 MdmX conf 72 | Full FLuc ctr 48
O=C(CCl)N1N=C(c2ccco2)CC1c1ccco1 (stereo not given)	Mdm2-MdmX inh 96.8 (no result: Gli-Sufu antag) | Mdm2 MdmX conf 49.5 | Full FLuc ctr inactive
O=C(Nc1cc([N+](=O)[O-])ccc1Cl)c1ccc2c(c1)OCO2	Mdm2-MdmX inh 74 | Mdm2 MdmX conf inactive
CC(=O)NC(c1ccco1)c1cc(Cl)c2ccccc2c1O (stereo not given)	none (no result: aSyn 5UTR inh, KLF5 inh)
CC(C)[C@H](CO)Nc1nc(Nc2ccc(Cl)c(C(=O)O)c2)c2ncn(C(C)C)c2n1	none (no result: KLF5 inh)
Cc1ccc(NC(=O)c2ccc([N+](=O)[O-])s2)cc1S(=O)(=O)N1CCOCC1	Mdm2-MdmX inh 65 (no result: aSyn 5UTR inh, KLF5 inh) | Mdm2 MdmX conf inactive
O=C(CN1C(=O)NC2(CCCCCC2)C1=O)NCc1ccccc1Cl	none (no result: aSyn 5UTR inh, KLF5 inh)
Cc1cc(NC(=O)C(C)SCC(=O)N(Cc2ccccc2)c2ccccc2)no1 (stereo not given)	Mdm2-MdmX inh 67 (no result: KLF5 inh) | Mdm2 MdmX conf 45 | Full FLuc ctr 110
O=C(Nc1ccc(O)c2c(=O)cc(-c3cccc(Cl)c3)oc12)c1cccc(Cl)c1	Mdm2-MdmX inh 81, aSyn 5UTR inh inconclusive (no result: KLF5 inh) | Mdm2 MdmX conf inactive
COCCNCc1ccccc1[N+](=O)[O-]	none (no result: aSyn 5UTR inh, KLF5 inh)
Cc1c(CN(C)C)c2c(n1C)C(=O)c1ccc(Br)cc1-2	none
O=C(O)[C@H](Cc1ccccc1)NC(=O)N1CCN(c2cccc(C(F)(F)F)c2)CC1	none
CN(C)CCCN(C(=O)c1ccc2c(c1)CCCC2)c1nc2cc3c(cc2s1)OCO3	Mdm2-MdmX inh 64 | Mdm2 MdmX conf 49 | Full FLuc ctr 56
O=C(Cn1ncc(Cl)c(Cl)c1=O)Nc1ccc2c(c1)OCO2	Mdm2-MdmX inh 100 (no result: aSyn 5UTR inh, KLF5 inh) | Mdm2 MdmX conf 83 | Full FLuc ctr 57
CC(C)(C)NC(=O)CN(CCc1ccccc1)C(=O)c1csnn1	none
O=C(NCCC1=CCCCC1)c1coc(=O)c(Br)c1	Mdm2-MdmX inh 84 | Mdm2 MdmX conf inactive | Full FLuc ctr inactive
O=C(N/N=C/c1ccccc1F)c1cccc2ccccc12	none
CCN(CC)C(=O)[C@H]1C[C@H](CC(=O)NCCCn2ccnc2)C(=O)N2CCc3c([nH]c4cc(CCC(=O)N(C)C)ccc34)[C@]12C	none (no result: aSyn 5UTR inh, KLF5 inh, Jurkat NFkB inh)
O=C(COc1ccc(F)cc1Cl)Nc1nc(-c2ccccn2)cs1	Mdm2-MdmX inh 74 (no result: Gli-Sufu antag, KLF5 inh) | Mdm2 MdmX conf 70 | Full FLuc ctr inactive
CCOc1ccc(NC(=O)Cn2nnc(C(=O)NCc3ccc4c(c3)OCO4)c2N)cc1	Mdm2-MdmX inh 52 | Mdm2 MdmX conf inactive
Cn1ccnc1C(=O)c1cc(SCC(=O)NC2CC2)nc2ccccc12	none
